Bioassay records: PubChem, National Center for Advancing Translational Sciences (NCATS)
ATXN2 expr inh: ATXN2 expression inhibition. Potency, µM (series often up to 57 µM), inactives show at the top dose activity change, negative = inhibition, most hits filed as inhibitors. HEK-293 ATXN2-luciferase reporter, luminescence, 24 h. 360,000 tested, 0.72% active; note: potency is the fitted concentration of half-maximal effect; % is set by controls: 0 for no effect and ±100 for the full control effect; nearly all actives have a fitted effect of over 55% in size
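ATXN2-luciferase reporter cells (luciferase flanked by upstream and downstream ATXN2 gene portions) were treated 24 h at 37 °C with compounds at up to 57 uM. SteadyGlo luminescence gave expression; GF-AFC fluorescence gave viability.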
Giardia killer: kills Giardia lamblia. 340,000 tested, 0.15% active. Giardia lamblia trophozoite viability. activity change, % at 7.66 µM, hits read low. AID 540267; in the data active = activity change below about -80%; inconclusive = between about -30% and that limit;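 note: parasites exposed to compound for two days anaerobically before the ATP read; % is set by controls: 0 for no effect and ±100 for the full control effect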
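Anaerobic 48 hrs incubation at 37 deg C of 100 trophozoites/well with test compounds; ATPLite 1-Step luminescence, 15-30 min RT, reports cellular ATP as viability.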
uPA generation: inhibitors of cell surface uPA generation; cell surface uPA generation assay, qHTS; Potency, µM (highest dose often 38.3 µM), inactives show at the highest dose activity change, negative = inhibition, actives largely listed as inhibitors; 330,000 tested, 0.31% active; AID 540303; active = well fitted inhibition curve with a large enough effect; inconclusive = small, poorly fitted or top-dose-only effect; inactive = no such curve, though single readings can be large or run the other way; tested in mouse RAW 264.7 cells; note: potency is the fitted concentration of half-maximal effect; % is set by controls: 0 for no effect and ±100 for the full control effect; nearly all actives have a fitted effect of over 55% in size
S2 tox: reduces viability in counter-screen for ATXN expression inhibitors | 400,000 tested, 0.49% active | Potency, µM (series often up to 56.7 µM), usual class: cytotoxic | S2 cells (HEK-293 line with an ATXN2-luciferase reporter) viability, CellTiter-Fluor protease fluorescence, 24 h; note: potency is the fitted concentration of half-maximal effect; nearly all actives have a fitted effect of over 40% in size
TGFb inhibitor: inhibitors of TGF-b signaling | HepG2 CAGA-GFP TGF-b/SMAD3 reporter, GFP fluorescence, 18 h; TGF-beta stimulated, 500 pg/mL final | 410,000 tested, 1.2% active | Potency, µM (doses to about 46.1 µM), inactives show top-dose activity, negative = inhibition, usual class: inhibitors; note: potency is the fitted concentration of half-maximal effect; % is set by controls: 0 for no effect and ±100 for the full control effect; nearly all actives have a fitted effect of over 65% in size
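GFP signal (ex488/em500-530) from TGF-beta-stimulated HEPG2 CAGA-GFP cells, 500 pg/mL final, 18 h at 37 degrees C in DMEM plus 1% FBS, normalized to unstimulated and DMSO-stimulated controls.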
HepG2 tox: counter-screen for TGF-b inhibitors: cytotoxicity in HepG2 cells. HepG2 CAGA-GFP viability, ATP luminescence, 18 h. 410,000 tested, 0.76% active. AID 588856. Potency, µM (top dose mostly 46.1 µM), for the others: at the highest dose activity change, negative = cytotoxicity, usual class: cytotoxic; note: potency is the fitted concentration of half-maximal effect
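HepG2 CAGA-GFP cells (1000/well, DMEM with 1% FBS) received compound, then TGF-beta at 500 pg/mL final, and were incubated 18 hours at 37 degrees C. Viability was read by CellTiter-Glo luminescence. Media-only wells were set as complete cell-killing and DMSO as no toxicity.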
Active calls of the source: *; i = inactive; ? = inconclusive; nt = no result given; ! = not active in a repeat. Shown are actives, neighbours in structure and some others; about 2.6% of the full set was active somewhere. Unless noted, calls come from the whole dose curve; as a rule, active = well fitted curve in the direction sought with a large enough effect; inconclusive = small, poorly fitted or top-dose-only effect, or another doubt; inactive = no such curve, though single readings can be large; an effect the other way counts as inactive or inconclusive.

SMILES	ATXN2 expr inh	Giardia killer	uPA generation	S2 tox	TGFb inhibitor	HepG2 tox
N#CC(C#N)=C1C=CC=CN1/C(=C\c1ccccc1)C(=O)c1cccs1	6%	5	-21%	i	-16%	-18%
CC1(C)OC2C(CO)OC(n3cnc4c(=S)nc[nH]c43)C2O1 (stereo not drawn)	-6%	12	-2%	i	0%	-5%
CO[C@@H]1[C@@H](O[C@@H]2O[C@H](C)[C@@H](O[C@H]3C[C@@](C)(O)[C@@H](OC(=O)CC(C)C)[C@H](C)O3)[C@H](N(C)C)[C@H]2O)[C@@H](CC=O)C[C@@H](C)[C@@H](O)/C=C/C=C/C[C@@H](C)OC(=O)C[C@H]1O	nt	nt	nt	i	nt	nt
N#CCCN(Cc1ccccc1)C(C(=O)NC1CCCCC1)c1cc2ccccc2o1 (stereo not drawn)	-39%	nt	nt	nt	13µM*	3%
C=Cc1ccc(Cn2c(C(=O)O)c(CNCc3ccccc3)c3ccc(C)cc32)cc1	0%	10	nt	16µM*	?	20µM*
Cc1ccc(S(=O)(=O)Cc2ccc(C(=O)OCc3ccccc3)cc2)cc1	-3%	-10	-2%	i	6%	-8%
Cc1ccc(N2C(=O)CC(Sc3nc(C)cc(C)n3)C2=O)cc1 (stereo not drawn)	nt	14	5µM*	i	-10%	-11%
Cn1c2ccccc2c2nnc(SCCOc3ccccc3)nc21	nt	-2	nt	nt	-23%	-36%
CCCCCCC[N+](CC)(CC)CCCCc1ccc(Cl)cc1	22µM*!	-7	?	?	5%	-26%
COc1cc(OC)c2c(-c3cccc(-c4ccc(OC(F)(F)F)cc4)c3)cc(=O)oc2c1	3%	-19	10%	i	?	-56%
O=C(O)c1cccc(NC(=O)c2ccccc2)c1	-3%	-23	-2%	i	1%	-17%
O=C(N/N=C/c1cc([N+](=O)[O-])ccc1O)c1cccc2cc[nH]c12	3.2µM*	-1	4.5µM*	?	13µM*	-83%
O=C(CN1C(=O)c2ccccc2S1(=O)=O)c1ccc2c(c1)OCCO2	nt	?	2µM*	i	-15%	-7%
COc1ccc2cc(C(=O)C3CCCN(C(=O)/C=C/c4ccccn4)C3)ccc2c1 (stereo not drawn)	-15%	14	-3%	i	0%	13µM*
Cc1c(N2C(=O)/C(=C/c3ccccc3)SC2=S)c(=O)n(-c2ccccc2)n1C	2%	-14	1%	i	7%	-28%
CC1=C(C(=O)N(C(C)C)C(C)C)CC(CC(=O)NCCCCc2ccccc2)C(=O)N1Cc1ccc(C(C)(C)C)cc1 (stereo not drawn)	?	nt	nt	?	11µM*	18µM*
Cc1ccnc2ccc(F)cc12	nt	nt	nt	nt	1%	10%
O=C(NNC1=C(C(=O)C(F)(F)F)CCC1)c1cccc(Cl)c1	?	8	-5%	?	?	10µM*
O=C(O)CSc1cc(NS(=O)(=O)c2ccc(Cl)cc2)c2ccccc2c1O	?	-19	-5%	i	?	6.3µM*
Cn1cc(CN2CCC(C(=O)NC(c3ccc(F)cc3)c3ccc4ccccc4n3)CC2)c2ccccc21 (stereo not drawn)	28µM*	nt	nt	28µM*	?	10µM*
O=[N+]([O-])c1nn(-c2ccccc2)[n+]([O-])c1N1CCN(c2ccccc2F)CC1	-11%	-89*	3%	i	-2%	-28%
COc1ccc(CNC(=O)Nc2ccc3c(c2)N(C)C(=O)c2ccccc2S3)cc1	nt	nt	nt	nt	-22%	-32%
COc1ccccc1CNc1nc(NCc2ccc3occc3c2)c2sccc2n1	?	nt	nt	?	?	11µM*
COc1cccc(OC)c1C(=O)NCCc1csc(-c2ccc(Cl)cc2)n1	?	nt	nt	?	?	-33%
Cc1ccc(C(=O)Nc2cccc(C(F)(F)F)c2)cc1NC(=O)c1nccn1C	6%	-2	?	i	?	19%
Cc1ccc(-c2nc3sc(CCNC(=O)c4ccc(Br)o4)c(C)n3n2)cc1	?	nt	nt	nt	18µM*	-56%
O=C(O)[C@H](O)[C@@H](O)[C@H](O[C@@H]1O[C@H](CO)[C@H](O)[C@H](O)[C@H]1O)[C@H](O)CO	5%	nt	nt	i	nt	nt
Cc1cc(C(=O)N/N=C/c2cc(Br)ccc2OC(=O)c2ccccc2)n[nH]1	27µM*	19	-10%	i	-21%	-35%
OC(c1ccc2c(c1)CN(Cc1c[nH]c3ccccc13)CCO2)c1ccccn1 (stereo not drawn)	nt	nt	nt	i	nt	nt
COc1cccc(C2(CC(=O)N3CCN(c4ccccn4)CC3)CC(=O)N(C3CCCC3)C2=O)c1 (stereo not drawn)	nt	nt	nt	i	nt	nt
